According to PubChem BioAssay AID463193 (University of Pittsburgh Molecular Library Screening Center, 2010):
The whole screen tested about 190,000 compounds, of which about 1,900 (1%) were called active.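 The calls were made as follows: active = percentage of spot-positive cells more than 3 SD above its plate mean, without a fluorescence outlier flag or 80% toxicity; inconclusive = no clear call, values can overlap the other calls; inactive = the rest.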 Shown is part of a subset that was picked to be rich in actives.

Assay: autophagy modulators in MEF cells, primary screen, imaging, high-content, MEF GFP-LC3 (AID 463193);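 as to % cells with GFP-LC3 spots: spot-positive cell cutoff set from DMSO-treated cells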;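 as to toxicity: cell loss after 18 h compound exposure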
Details: MEF GFP-LC3 puncta imaging, at 10 µM; % cells with GFP-LC3 spots: stronger effect = higher value; toxicity: measured here: cell loss, nuclei count
With `O=C(N/N=C/c1ccc(Br)o1)c1cncc(Br)c1` the % cells with GFP-LC3 spots was 33.5% (inactive) and the toxicity was -0.407%. For `CCN(CC)S(=O)(=O)c1cc([N+](=O)[O-])ccc1NNC(=O)Nc1ccccc1`, the % cells with GFP-LC3 spots was 2.34% (inactive) and the toxicity was -10.5%. With `COc1ccc(C(=O)NNc2cc(C)nc(NNC(=O)c3ccc(OC)cc3)n2)cc1` the % cells with GFP-LC3 spots was 0% (inactive) and the toxicity was -3.42%. With `Cc1ccc(NC(=O)c2oc(=O)c3ccccc3c2-c2ccccc2)c(C)c1` the % cells with GFP-LC3 spots was 6.34% (inactive) and the toxicity was -1.17%. With `CC(=O)NC1=NN(C(C)=O)C(C)(c2ccc(C)cc2)S1` (stereo not drawn) the % cells with GFP-LC3 spots was 4% (inactive) and the toxicity was -6.62%. For `Cc1ccc(NC(=O)CN2CCCCC2)c2c1CC(C)(C)O2`, the % cells with GFP-LC3 spots was 4.85% (inactive) and the toxicity was -23.6%. In the case of `CCn1c(-c2cc(OC)ccc2OC)csc1=Nc1c(C)n(C)n(-c2ccccc2)c1=O`, the % cells with GFP-LC3 spots is reported as 12.4% (active) and the toxicity is reported as -0.744%. In the case of `CCN1CCN(CCNC(=O)c2ccc(/C=C3/Sc4ccccc4N(Cc4cccc(C)c4)C3=O)cc2)CC1`, the % cells with GFP-LC3 spots is reported as 34.4% (inactive) and the toxicity is reported as 30.3%. In the case of `C=CCNC(=O)CCCOc1cccc(C)c1`, the % cells with GFP-LC3 spots is reported as 10.7% (inactive) and the toxicity is reported as 16.1%. In the case of `Cc1ccc(OCc2n[nH]c(=S)n2-c2ccccc2)cc1`, the % cells with GFP-LC3 spots is reported as 4.42% (inactive) and the toxicity is reported as -18.6%. With `CC1CCc2sc(C(=O)N/N=C/C3CCCCC3)cc2C1` (stereo not drawn) the % cells with GFP-LC3 spots was 20.3% (active) and the toxicity was -2.28%. In the case of `COc1cccc2c(O)cc(=O)n(C)c12`, the % cells with GFP-LC3 spots is reported as 6.52% (inactive) and the toxicity is reported as 15.8%. With `CCCCn1c(N)c(N2CCOCC2)c(=O)n(CC(=O)NCCc2ccccc2)c1=O` the % cells with GFP-LC3 spots was 1.7% (inactive) and the toxicity was 10.6%. In the case of `C=CCN1C(=O)C(Cc2ccc(OCC)cc2)SC1=Nc1ccc(C(=O)O)cc1` (stereo not drawn), the % cells with GFP-LC3 spots is reported as 9.61% (inactive) and the toxicity is reported as -5.34%.
